From PubChem BioAssay
The list is not random: actives were taken first. Their share in the collection is about 1.4%.
PTAP TSG101 blk: blocks PTAP/TSG101 interaction to inhibit HIV-1 budding; 340,000 tested, under 10 active; Q99816; Fluorescence polarization, FITC-PTAP peptide / Tsg101 binding; Potency, µM (titrated, usually from 115 µM), for inactives: top-dose activity change, negative = inhibition, hits mostly inhibitors; active means well fitted inhibition curve with a large enough effect in the main read-out, with a control signal flat, not every such curve was filed as active; inconclusive means small, poorly fitted or top-dose-only effect, or effect the other way, or a change in a side signal; inactive means no such curve, though single readings can be large or run the other way; further: potency means the concentration at half of the fitted maximal effect; % of control where 0% means no effect
Target sequence (Q99816 whole entry, looked up): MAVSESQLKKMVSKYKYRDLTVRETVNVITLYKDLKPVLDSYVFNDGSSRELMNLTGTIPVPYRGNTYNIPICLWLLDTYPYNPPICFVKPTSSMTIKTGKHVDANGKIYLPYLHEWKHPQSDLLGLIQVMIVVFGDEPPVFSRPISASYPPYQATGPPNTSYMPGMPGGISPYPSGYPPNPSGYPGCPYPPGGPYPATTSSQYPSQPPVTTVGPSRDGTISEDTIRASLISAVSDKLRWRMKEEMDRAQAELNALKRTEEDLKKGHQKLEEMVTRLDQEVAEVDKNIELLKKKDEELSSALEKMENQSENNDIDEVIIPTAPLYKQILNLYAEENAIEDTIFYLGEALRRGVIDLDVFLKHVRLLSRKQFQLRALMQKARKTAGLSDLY
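Steps: Tsg101 binding domain dispensed (10 uM final), compounds pinned in DMSO, FITC-labeled PTAP-motif peptide added (50 nM final); after 20 min binding at room temperature, polarization measured.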
Vif-APOBEC3F blk: Vif-A3F binding inhibition; actives 0.2% (n = 390,000); Potency, µM (titrated, usually from 46.1 µM), for inactives: at the top dose activity, negative = active; HeLa A3F-eYFP + Vif (tagged APOBEC3F with the HIV-1 protein that degrades it), YFP fluorescence increase; further: potency means the concentration at half of the fitted maximal effect; % of control where 0% means no effect; nearly all actives have a fitted effect of over 65% in size
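Fluorescence increase (Ex 488/Em 500-530) after overnight compound treatment at 37 deg C flags inhibition of Vif-driven A3F-eYFP loss in stable HeLa A3F-eYFP/Vif cells seeded overnight beforehand.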
pAkt inh: inhibitors of Akt phosphorylation | actives 0.32% (n = 360,000) | Neuro2A IGF-stimulated pAkt S473 HTRF, 20 min; active compounds read low | AID 651550 | activity change, % for hits at 50 µM; in the data active means activity change below about -80%; inconclusive means mostly about -51% to -80%; further: on the % scale 0 is the no-effect control and ±100 the full control effect
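Neuro2A cells (4,500/well, DMEM with 0.5% FBS) were treated with compound at a single 50 µM final concentration, stimulated with 6 nM IGF for 20 min at 37 °C, and lysed. Phospho-Akt Ser473 was read by HTRF as 665/615 ratio ×10^4.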
12-LOX inh: blocks human arachidonate 12S-lipoxygenase; purified 12hLO, xylenol orange hydroperoxide absorbance; actives 1.1% (n = 580,000); P18054; Potency, µM (titrated, usually from 108 µM), for inactives: at the highest dose activity change, negative = inhibition, hits mostly inhibitors; AID 1671190; further: potency means the concentration at half of the fitted maximal effect; on the % scale 0 is the no-effect control and ±100 the full control effect
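Purified human 12hLO at 150 nM in 25 mM Hepes, 0.01% Triton X-100, pH 7.0, preincubated 15 min at room temperature with compound. Reaction started with 40 uM arachidonic acid, 30 min at room temperature. Hydroperoxide measured by Fe-xylenol orange, 573/405 nm absorbance ratio.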
ASM inhibitor: inhibitors of human secretory acid sphingomyelinase; P17405; placental ASM, HMU-PC fluorogenic substrate, 60 min; Potency, µM (titrated, usually from 57.5 µM), inactives show top-dose activity change, negative = inhibition, most hits filed as inhibitors; actives 0.006% (n = 340,000); AID 504937; further: potency means the concentration at half of the fitted maximal effect
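qHTS format. ASM enzyme prepared from human placenta hydrolyses the fluorogenic substrate HMU-PC0 (9 uM final) over 60 min at 37 °C after a 10 min compound preincubation.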
Vif-APOBEC3G blk: inhibitors of Vif-APOBEC3G interaction; HeLa A3G-eYFP + Vif (tagged APOBEC3G with the HIV-1 protein that degrades it), YFP fluorescence, overnight; Q9HC16; AID 602310; actives 0.076% (n = 410,000); Potency, µM (highest dose often 46.1 µM), for the others: top-dose activity, negative = active, usual class: inhibitors; further: potency means the concentration at half of the fitted maximal effect; on the % scale 0 is the no-effect control and ±100 the full control effect; nearly all actives have a fitted effect of over 60% in size
Target sequence (Q9HC16 whole entry, looked up): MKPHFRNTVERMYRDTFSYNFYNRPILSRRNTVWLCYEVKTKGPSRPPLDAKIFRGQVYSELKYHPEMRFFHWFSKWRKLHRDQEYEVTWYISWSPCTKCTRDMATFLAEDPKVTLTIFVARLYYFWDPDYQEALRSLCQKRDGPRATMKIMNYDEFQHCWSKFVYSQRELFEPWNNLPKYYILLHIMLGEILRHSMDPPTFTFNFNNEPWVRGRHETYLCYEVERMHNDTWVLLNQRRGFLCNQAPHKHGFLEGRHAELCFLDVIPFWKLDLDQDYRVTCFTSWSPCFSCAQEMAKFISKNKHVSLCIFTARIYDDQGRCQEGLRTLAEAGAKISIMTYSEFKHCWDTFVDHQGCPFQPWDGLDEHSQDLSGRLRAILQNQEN
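HeLa cells stably expressing Vif and C-terminally eYFP-tagged A3G, seeded overnight at 37 deg C, then exposed to compound by pintool overnight at 37 deg C. Rise in yellow fluorescence (Ex 488/Em 500-530, Acumen) marks blocked Vif-driven A3G degradation.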
* = called active by the depositor; ! = not confirmed by another sample; [ ] = dose if it differs, or a comment. Unless noted, the call rests on the fitted dose curve; in most records, active means well fitted curve in the direction sought with a large enough effect; inconclusive means small, poorly fitted or top-dose-only effect, or another doubt; inactive means no such curve, though single readings can be large; an effect the other way counts as inactive or inconclusive.

How did O=C(NCC1(c2ccc(F)cc2)CC1)C1CCN(C(=O)CCc2ccccc2)CC1 do in these assays?
12-LOX inh: 4%

How did CCCCCn1c(SCCc2ccccc2)nc2c1c(=O)[nH]c(=O)n2C do in these assays?
PTAP TSG101 blk: -4%; Vif-APOBEC3F blk: -6%; pAkt inh: -112%*; 12-LOX inh: 0%; ASM inhibitor: -3%; Vif-APOBEC3G blk: 2%

Results for Cc1ccc(Cn2c(C3CCN(C(=O)c4cccc(F)c4)CC3)n[nH]c2=O)cc1 ?
12-LOX inh: 45µM*

What do the screens show for `CCc1cc2c(=O)c(-c3ccc4c(c3)OCCCO4)coc2cc1OS(C)(=O)=O`?
12-LOX inh: -15%

How did O=C(NC(=S)Nc1ccc2c(c1)OCO2)c1ccc(Cl)cc1 do in these assays?
PTAP TSG101 blk: 0%; Vif-APOBEC3F blk: 7%; pAkt inh: inactive; 12-LOX inh: -16%; Vif-APOBEC3G blk: -4%

How did CC1=C(C#N)C(=O)NC(=O)/C1=C\c1ccc(-c2ccc(C)cc2[N+](=O)[O-])o1 do in these assays?
PTAP TSG101 blk: -5%; Vif-APOBEC3F blk: -13%; pAkt inh: inactive; 12-LOX inh: 11µM*; ASM inhibitor: 2%; Vif-APOBEC3G blk: 0%

Results for COc1ccccc1N1CCN([C@@H]2[C@H](O)[C@H](CO)O[C@@H]2CNC(=O)c2ccccc2)CC1 ?
12-LOX inh: 22µM*

How did Cc1ccc(N/N=C/c2cccc(C(F)(F)F)c2)cc1Cl do in these assays?
12-LOX inh: 3.5µM*

What do the screens show for `CC(NC(=S)NC1CCCCC1)c1ccccc1` (stereo unspecified)?
PTAP TSG101 blk: -3%; Vif-APOBEC3F blk: 0%; pAkt inh: inactive; 12-LOX inh: -13%; ASM inhibitor: 6%; Vif-APOBEC3G blk: 12%

Results for S=C(Nc1ccccn1)NC1CCCCC1 ?
PTAP TSG101 blk: -4%; Vif-APOBEC3F blk: inconclusive; pAkt inh: inactive; 12-LOX inh: 22µM*; ASM inhibitor: -3%; Vif-APOBEC3G blk: -3%

Results for Cc1cncnc1C1CCN(c2cc(C3CC(N)C3)ncn2)CC1 (stereo unspecified) ?
12-LOX inh: 14µM*

How did S=C(N/N=C1\CCCCC1C1CCCCC1)Nc1ccccc1 (stereo unspecified) do in these assays?
12-LOX inh: 16µM*

How did CCCC[C@@H]1CNC(=S)N1CC1CCCCC1 do in these assays?
PTAP TSG101 blk: -6%; Vif-APOBEC3F blk: -1%; pAkt inh: inactive; 12-LOX inh: 50µM*; ASM inhibitor: -3%; Vif-APOBEC3G blk: 0%

How did CCCCN1/C(=C/c2ccc3ccccc3[n+]2CC)Sc2ccccc21 do in these assays?
PTAP TSG101 blk: 12%; Vif-APOBEC3F blk: inconclusive; pAkt inh: inactive; ASM inhibitor: -1%; Vif-APOBEC3G blk: inconclusive

Results for CS(=O)(=O)N(CCc1ccccc1)CC(=O)Nc1ccc2c(c1)OCO2 ?
PTAP TSG101 blk: -2%; pAkt inh: -105%*; 12-LOX inh: -25%; ASM inhibitor: -2%; Vif-APOBEC3G blk: 2%

What do the screens show for `C=C(C)C(=O)Oc1ccc(N=Nc2ccc(C)cc2)ccc1=O`?
PTAP TSG101 blk: -5%; Vif-APOBEC3F blk: -2%; pAkt inh: inactive; 12-LOX inh: 22µM*; ASM inhibitor: -3%; Vif-APOBEC3G blk: inconclusive

Results for COC(=O)[C@@H]1Cc2ncn(C)c2CN1S(=O)(=O)c1ccc(F)cc1 ?
12-LOX inh: 56µM*

Results for Cc1cccc(N(CC(=O)Nc2c(C)cccc2C)S(C)(=O)=O)c1C ?
12-LOX inh: 31%

Results for CC(=O)Nc1sc(N/N=C/c2ccccc2)nc1-c1ccc(C)cc1 ?
PTAP TSG101 blk: 7%; Vif-APOBEC3F blk: 17%; pAkt inh: inactive; 12-LOX inh: -17%; ASM inhibitor: -4%; Vif-APOBEC3G blk: 0%

Results for Cc1ccc(-c2cc(C(=O)O)c3cc(Br)ccc3n2)cc1 ?
12-LOX inh: -3%

How did O=C(C1CC1)N1CCc2cc(Br)cc(S(=O)(=O)NC3CCCCC3)c21 do in these assays?
PTAP TSG101 blk: -4%; pAkt inh: -119%*; 12-LOX inh: 0%; ASM inhibitor: -7%; Vif-APOBEC3G blk: 1%

Results for COc1ccc2c(C)cc(SCC(=O)N(C)C3CCS(=O)(=O)C3)nc2c1 (stereo unspecified) ?
PTAP TSG101 blk: 24%; Vif-APOBEC3F blk: 11µM*; pAkt inh: inactive; 12-LOX inh: 1%; ASM inhibitor: 4%; Vif-APOBEC3G blk: inconclusive

What do the screens show for `FC(F)(F)c1ccc(/C=N/Nc2ccc(Cl)cc2)cc1`?
12-LOX inh: 7.1µM*

How did Cc1nc2ccc3[nH]c(C)c(C)c3c2s1 do in these assays?
12-LOX inh: 4%

Results for CCn1c(CCCCc2n[nH]c(=S)n2CC)n[nH]c1=S ?
PTAP TSG101 blk: -13%; Vif-APOBEC3F blk: -2%; pAkt inh: inactive; 12-LOX inh: -28%; ASM inhibitor: 5%; Vif-APOBEC3G blk: 2%

Results for CSC1=N/C(=C\c2ccc(C)s2)C(=O)S1 ?
PTAP TSG101 blk: -1%; Vif-APOBEC3F blk: -2%; pAkt inh: inactive; 12-LOX inh: -18%; ASM inhibitor: -9%; Vif-APOBEC3G blk: -2%

Results for COc1ccc2c(c1)C1=C(CC2)C(c2ccc(C)cc2)NC(=S)N1 (stereo unspecified) ?
PTAP TSG101 blk: -7%; Vif-APOBEC3F blk: 1%; pAkt inh: inactive; 12-LOX inh: 40µM*; ASM inhibitor: -10%; Vif-APOBEC3G blk: -8%

Results for Cc1c(/C=N/NC(N)=O)c2ccccn2c1C(=O)c1ccc(F)cc1 ?
PTAP TSG101 blk: 2%; Vif-APOBEC3F blk: 0%; pAkt inh: inactive; 12-LOX inh: -28%; ASM inhibitor: -12%; Vif-APOBEC3G blk: -7%

How did CCOc1ccc(C(C)NC(=S)NCc2ccc(Cl)cc2)cc1 (stereo unspecified) do in these assays?
PTAP TSG101 blk: -2%; Vif-APOBEC3F blk: inconclusive; pAkt inh: inactive; 12-LOX inh: 40µM*; ASM inhibitor: -7%; Vif-APOBEC3G blk: 2%

What do the screens show for `O=C1c2ccccc2N2C(=O)CCC2(C(=O)Nc2ccc(F)c(F)c2)N1Cc1ccccc1` (stereo unspecified)?
12-LOX inh: 12%

How did O=S(=O)(Nc1cc(Cl)cc(Cl)c1)c1cccc(C(F)(F)F)c1 do in these assays?
12-LOX inh: -14%

What do the screens show for `CS(=O)(=O)N1CCC(NS(=O)(=O)c2cccc(Cl)c2)CC1`?
12-LOX inh: -1%
